# Source: PubChem
# Most compounds without a hit are left out; they make up all but 5.1% or so of the library.
# MPTP inh: inhibitors of mitochondrial permeability transition pore. isolated mouse mitochondria, Ca2+ swelling absorbance, 30 min. AID 602449. actives 1.4% (n = 360,000). inhibition, % at 10 µM;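 active = inhibition of 50% or more, scaled per plate between neutral and stimulator controls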;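 also: 0% = DMSO wells given calcium and 100% = 1 mM EGTA wells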
# CRFR2-BP ag: agonists of human CRF-binding protein/CRF-R2 receptor complex | activation, % at 13.2 µM | actives 0.46% (n = 350,000) | HEK293 CRF-R2/CRF-BP, calcium dye fluorescence (FLIPR); percent of saturating CRF peptide response;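 active = activation of at least 50%, plus an integration ratio under a set limit after plate pattern correction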;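 also: plate controls were neutral control wells without compound for no effect and CRF at EC100 for full effect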
# NR3A LBD binder: NR3A (human) ligand-binding domain modulation. Tm shift relative to glycine control, % at 25 µM. NR3A LBD differential scanning fluorimetry, Tm shift; 0% = protein alone, 100% = glycine-bound protein. actives 2.5% (n = 340,000);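 active = melting temperature shift of at least 10% of the positive control shift, at one fixed dose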
# CRFR2-BP antag: CRF-BP/CRF-R2 complex antagonism; inhibition, % at 11.8 µM; HEK293 CRF-R2/CRF-BP, CRF-induced calcium fluorescence; actives 0.59% (n = 350,000);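 active = inhibition of the ligand-induced calcium signal above about 50% at the single tested concentration, limit read from the data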
# ANO1 block: blocks the mouse calcium-activated chloride channel TMEM16A; normalized B-score (activity score, 25-100; higher = stronger inhibition) at 10 µM; HEK293 TMEM16A/YFP iodide influx fluorescence, ionomycin; actives 1.2% (n = 310,000); Q8BHY3;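 active = ratio plate-corrected score three or more library SD toward inhibition, starting fluorescence score within five deviations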;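 also: score derived from kinetic fluorescence span divided by baseline fluorescence per well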
# Target sequence (Q8BHY3 whole entry, looked up): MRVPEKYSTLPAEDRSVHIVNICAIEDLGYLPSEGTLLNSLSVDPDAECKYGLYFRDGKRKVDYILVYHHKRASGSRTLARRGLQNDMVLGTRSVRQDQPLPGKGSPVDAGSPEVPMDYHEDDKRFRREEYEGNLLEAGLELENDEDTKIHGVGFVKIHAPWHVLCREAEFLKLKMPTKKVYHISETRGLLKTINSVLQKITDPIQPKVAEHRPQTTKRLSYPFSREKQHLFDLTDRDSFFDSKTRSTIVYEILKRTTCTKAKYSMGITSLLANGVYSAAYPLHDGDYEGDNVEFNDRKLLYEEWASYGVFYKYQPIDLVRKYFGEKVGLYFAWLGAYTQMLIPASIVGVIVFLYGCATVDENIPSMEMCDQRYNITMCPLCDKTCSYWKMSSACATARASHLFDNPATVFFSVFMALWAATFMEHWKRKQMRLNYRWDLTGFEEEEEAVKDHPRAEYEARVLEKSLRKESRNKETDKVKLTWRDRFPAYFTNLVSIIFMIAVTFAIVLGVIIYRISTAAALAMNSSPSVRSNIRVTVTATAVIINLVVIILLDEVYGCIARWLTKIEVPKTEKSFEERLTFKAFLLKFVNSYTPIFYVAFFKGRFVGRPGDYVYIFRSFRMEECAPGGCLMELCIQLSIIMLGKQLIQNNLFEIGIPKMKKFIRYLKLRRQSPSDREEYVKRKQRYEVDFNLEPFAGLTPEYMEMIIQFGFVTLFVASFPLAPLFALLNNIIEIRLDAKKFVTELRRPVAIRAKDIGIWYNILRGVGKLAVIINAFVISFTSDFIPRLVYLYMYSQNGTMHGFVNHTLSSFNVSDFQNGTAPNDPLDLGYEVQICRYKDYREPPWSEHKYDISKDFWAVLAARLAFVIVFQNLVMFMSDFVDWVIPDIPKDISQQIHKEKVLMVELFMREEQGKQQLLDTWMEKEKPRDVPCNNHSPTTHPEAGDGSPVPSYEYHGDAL
# TMEM16A act: activates or potentiates the mouse TMEM16A chloride channel; actives 0.3% (n = 340,000); AID 623877; B-score at 10 µM; HEK293 TMEM16A/YFP-H148Q/I152L, iodide quench fluorescence; stronger effect = lower value;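 active = fluorescence-ratio B-score plate-corrected deviation score at least 3 library SD below zero, with starting fluorescence score within 5 deviations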;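 also: channel opened by trigger with iodide after compound preincubation; score built on the fluorescence ratio of max minus min over baseline; more negative score means more quench and so TMEM16A activation or potentiation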
# * = called active by the depositor; i = inactive; · = not tested or not shown.
SMILES,MPTP inh,CRFR2-BP ag,NR3A LBD binder,CRFR2-BP antag,ANO1 block,TMEM16A act
COc1ccc(NC(=O)C(c2cc3c(cc2[N+](=O)[O-])OCO3)N(C)c2ccccc2)cc1 (configuration not stated),1.1,90.3*,-13.2,-241.2,i,i
O=[N+]([O-])c1cccc(/C=C/c2nc3ccc([N+](=O)[O-])cc3[nH]2)c1,5.8,-0.2,16.0*,15.7,i,i
CCSc1nnc(NC(=O)[C@@H](NC(=O)c2cccc(C)c2)C(C)C)s1,0.8,-1.9,-1.7,-4.4,i,i
Cc1sc2ncnc(N3CCC(C(=O)N(CC(C)C)c4nc5ccccc5s4)CC3)c2c1C,-0.8,1.9,0.5,5.1,i,i
O=C(CNC(c1ccccc1)c1ccccc1)Nc1ccccc1-c1ccccc1,2.4,2.9,16.9*,-9.4,i,i
CC(=O)c1c(N2CCCCC2)nc(=S)n(Cc2ccccc2)c1C,1.2,0.1,-4.6,107.7*,i,i
O=c1c2cc(N3CCOCC3)ccc2[nH]c(=S)n1Cc1ccc(Cl)cc1,4.8,2.2,37.9*,-50.0,i,i
NS(=O)(=O)c1cccc(NC(=O)c2ccc(NS(=O)(=O)c3cccc([N+](=O)[O-])c3)cc2)c1,1.1,-0.1,29.8*,-6.0,·,i
Cc1cc2nc3c(=O)n(CCc4ccccc4)c(=O)[nH]c3nc2cc1N,0.7,152.3*,-6.3,-97.9,i,i
Cc1cccc(N2C(N)=NC(N)=NC23CCCCC3)c1,-3.8,3.2,2.4,51.6*,i,i
CCOc1cccc(NC(=O)C2CCCN(S(=O)(=O)c3ccc(-n4cnnn4)cc3)C2)c1 (configuration not stated),0.5,-1.6,-3.1,25.8,i,i
COc1ccc(CNC(=O)c2cn(Cc3ccc(OC(C)=O)cc3)c(=O)s2)cc1,1.3,·,·,·,·,·
CCCCCCCCN1[C@@H](CC(=O)OCC)c2cc(F)ccc2S1(=O)=O,-0.2,0.0,0.6,-1.2,25*,i
COC(=O)C1C(=O)NC(SC)=C(C#N)C1c1ccccc1 (configuration not stated),11.9,-0.3,0.3,-7.9,i,i
CC(=O)c1c(N2CCN(Cc3ccccc3)CC2)nc(=S)n(Cc2ccccc2)c1C,-1.3,2.4,-5.2,4.7,i,i
c1ccc(C(c2ccccc2)N2CCN(C(c3ccccn3)c3nnnn3C3CCCC3)CC2)cc1 (configuration not stated),-2.7,0.2,0.7,8.9,i,i
COc1ccc(N2CCN(c3ccc(S(=O)(=O)N(C(C)C)C(C)C)cn3)CC2)cc1,2.9,-1.9,-0.7,17.4,i,i
Nc1nc2nonc2nc1N1CCCCC1,-0.5,2.2,15.1*,11.0,i,i
O=C1c2ccccc2C(=O)N1CC1CO1 (configuration not stated),-1.1,-0.3,-0.8,-7.6,·,i
O=[N+]([O-])c1cccc(-c2cc3ccccc3[nH]2)c1,1.3,-0.2,33.6*,1.6,i,i
COc1cc(OC)cc(C(=O)Nc2ncn[nH]2)c1,1.1,-1.2,-0.6,-6.6,·,i
Cc1cc(NC(=O)CSc2nc(N)c(NC(=O)c3ccc(F)c(F)c3)c(=O)[nH]2)no1,-0.3,0.4,1.6,-14.9,i,i
CC(C)c1ccc(CNC(=O)C2(C)CCCN2C)cc1 (configuration not stated),-0.1,·,·,·,·,·
CC1CCN(CCOc2cccc(Br)c2)CC1,-0.3,-5.1,10.6*,3.6,i,i
Cc1cccc(C)c1OCC(=O)Nc1ccc(NC(=O)c2ccco2)cc1,-3.1,-4.5,4.6,-0.1,i,i
COc1cccc(NC(=O)NCCc2ccc(Cl)cc2)c1,0.0,-1.8,1.7,9.9,i,i
S=C(NC1CCCCC1)N1CCOCCOCCN(C(=S)NC2CCCCC2)CCOCCOCC1,4.0,2.7,-1.6,115.1*,i,i
O=C(Nc1ccccc1C(=O)N1CCN(c2cccc(Cl)c2)CC1)C1=CSCCO1,1.4,-1.6,-1.0,-3.5,i,-28.1*
CCOC(=O)c1cn(Cc2ccccc2)c2cc(C)nn2c1=O,1.3,-1.4,11.0*,6.8,i,i
